Values joined by “and” are separate entries in the source; they are usually repeats but may differ in a detail not shown here. Equal entries are not always repeated. In all, about 5,500 compounds went through this assay and about 2,000 (36%) were called active. Another 18% or so got no clear call; they are omitted. No stated cut-off is given here; in the data, active means normalized growth mostly below about 0.91 (no sharp cut-off); inconclusive means no clear call, values can overlap the other calls; inactive means mostly above about 0.92. Some of the results follow.
Assay: chemical genetic growth profiling, strain panel (AID 1159580);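 further: tested at 20 µM; growth read once vehicle control cultures reached saturation at 30 °C; 1 = growth at the plate median or of vehicle wells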
Details: S. cerevisiae deletion strains, growth OD

Measured: normalized growth

CN(C)CCCN1c2ccccc2CCc2ccc(Cl)cc21
0.696 (active) and 0.99 (inactive): locus YJL095W, strain BCK1, stronger effect = lower value
0.876 (active) and 1 (inactive): locus YHR030C, strain SLT2, stronger effect = lower value
inactive: locus YAL013W, strain DEP1, stronger effect = lower value 0.92 and 0.962 | locus YAL030W, strain snc1, stronger effect = lower value 1 | locus YAL040C, strain CLN3, stronger effect = lower value 1.02 | locus YBL061C, strain skt5, stronger effect = lower value 1.01 | locus YBR009C, strain hhf1, stronger effect = lower value 0.944 | locus YBR023C, strain chs3, stronger effect = lower value 1.01 | locus YBR171W, strain sec66, stronger effect = lower value 0.99 | locus YBR229C, strain ROT2, stronger effect = lower value 0.975 | locus YBR231C, strain swc5, stronger effect = lower value 1.01 | locus YBR279W, strain paf1, stronger effect = lower value 0.996 | locus YCL011C, strain gbp2, stronger effect = lower value 0.984 | locus YCL016C, strain dcc1, stronger effect = lower value 0.994 | locus YCL029C, strain bik1, stronger effect = lower value 1 | locus YCL061C, strain MRC1 (second series), stronger effect = lower value 0.999 | locus YCL061C, strain MRC1, stronger effect = lower value 1 | locus YCL069W, strain vba3, stronger effect = lower value 1 | locus YCR088W, strain abp1, stronger effect = lower value 1 | locus YDL005C, strain med2, stronger effect = lower value 1.03 | locus YDL040C, strain nat1, stronger effect = lower value 0.998 | locus YDL101C, strain DUN1, stronger effect = lower value 0.977 | locus YDL185W, strain tfp1, stronger effect = lower value 0.984 | locus YDL192W, strain arf1, stronger effect = lower value 0.933 | locus YDR001C, strain nth1, stronger effect = lower value 1.01 | locus YDR069C, strain doa4, stronger effect = lower value 0.919 | locus YDR101C, strain arx1, stronger effect = lower value 1 | locus YDR150W, strain NUM1, stronger effect = lower value 1.01 | locus YDR159W, strain sac3, stronger effect = lower value 1.04 | locus YDR195W, strain ref2 1.07 | locus YDR297W, strain sur2, stronger effect = lower value 1.01 | locus YDR318W, strain mcm21, stronger effect = lower value 0.978 | locus YDR334W, strain swr1, stronger effect = lower value 1.01 | locus YDR335W, strain msn5, stronger effect = lower value 1 | locus YDR392W, strain spt3, stronger effect = lower value 0.93 | locus YDR502C, strain sam2, stronger effect = lower value 0.963 | locus YEL003W, strain gim4, stronger effect = lower value 0.984 | locus YEL037C, strain rad23, stronger effect = lower value 1 | locus YEL061C, strain CIN8 (second series), stronger effect = lower value 1.01 | locus YEL061C, strain CIN8, stronger effect = lower value 0.99 | locus YER002W, strain NOP16, stronger effect = lower value 1.08 | locus YER015W, strain faa2, stronger effect = lower value 0.972 | locus YER016W, strain bim1, stronger effect = lower value 1 | locus YER110C, stronger effect = lower value 0.999 | locus YER111C, strain swi4, stronger effect = lower value 0.994 | locus YER155C, strain BEM2 (second series), stronger effect = lower value 1.01 | locus YER155C, strain BEM2, stronger effect = lower value 1 | locus YER167W, strain BCK2, stronger effect = lower value 0.952 | locus YGL078C, strain dbp3, stronger effect = lower value 0.989 | locus YGL086W, strain mad1, stronger effect = lower value 0.967 | locus YGL167C, strain pmr1, stronger effect = lower value 1 | locus YGL173C, strain kem1, stronger effect = lower value 0.967 | locus YGL227W, strain vid30, stronger effect = lower value 0.993 | locus YGL240W, strain doc1, stronger effect = lower value 1 | locus YGL248W, strain PDE1, stronger effect = lower value 0.917 | locus YGL253W, strain hxk2, stronger effect = lower value 0.971 | locus YHR013C, strain ard1, stronger effect = lower value 0.852 | locus YHR079C, strain IRE1 (second series), stronger effect = lower value 0.992 | locus YHR079C, strain IRE1, stronger effect = lower value 0.981 | locus YHR094C, strain hxt1, stronger effect = lower value 0.993 | locus YHR129C, strain ARP1, stronger effect = lower value 0.986 | locus YHR142W, strain chs7, stronger effect = lower value 0.977 | locus YHR200W, strain rpn10, stronger effect = lower value 0.998 | locus YIL073C, strain SPO22, stronger effect = lower value 0.79 | locus YIL125W, strain kgd1, stronger effect = lower value 0.993 | locus YIR030C, strain dcg1, stronger effect = lower value 0.995 | locus YJL092W, strain hpr5, stronger effect = lower value 1.01 | locus YJL095W, strain BCK1 (second series), stronger effect = lower value 0.997 | locus YJL115W, strain asf1, stronger effect = lower value 0.997 | locus YJL129C, strain trk1, stronger effect = lower value 1.02 | locus YJL134W, strain LCB3, stronger effect = lower value 0.991 | locus YJL154C, strain vps35, stronger effect = lower value 1 | locus YJL164C, strain tpk1, stronger effect = lower value 0.993 | locus YJL166W, strain qcr8, stronger effect = lower value 0.957 | locus YJL168C, strain set2, stronger effect = lower value 0.993 | locus YJL187C, strain SWE1 (second series), stronger effect = lower value 0.887 | locus YJL187C, strain SWE1, stronger effect = lower value 1 | locus YJR043C, strain POL32, stronger effect = lower value 1.01
active: locus YAL021C, strain ccr4, stronger effect = lower value 0.899 | locus YAL026C, strain drs2, stronger effect = lower value 0.77 | locus YBR021W, strain FUR4, stronger effect = lower value 0.561 | locus YDL035C, strain GPR1, stronger effect = lower value 0.824 | locus YDL074C, strain BRE1, stronger effect = lower value 0.674 | locus YDL134C, strain PPH21, stronger effect = lower value 0.812 | locus YDR137W, strain rgp1, stronger effect = lower value 1.21 [resistant] | locus YDR162C, strain NBP2, stronger effect = lower value 0.725 | locus YDR388W, stronger effect = lower value 0.825 | locus YFR010W, strain ubp6, stronger effect = lower value 0.882 | locus YGR135W, strain pre9, stronger effect = lower value 0.784 | locus YGR252W, strain gcn5, stronger effect = lower value 0.527 | locus YHR027C, strain rpn1, stronger effect = lower value 0.915 | locus YIL066C, strain RNR3, stronger effect = lower value 0.836
